Bioassay records as filed in PubChem.
Shown are actives, neighbours in structure and some others; about 3.5% of the full set was active somewhere.
CD11b adhes enh: enhancers of human CD11b/CD18 binding to fibrinogen; P05107+P11215; K562 CD11b/CD18 adhesion to fibrinogen, ATPlite luminescence; activation, % at 10 µM; 0.07% of 93,000 active;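 active = 10 µM primary screen giving 50% or more activity, confirmed by 40% or more on retest at that dose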
ERb SRC1 inh: blocks coactivator binding to human estrogen receptor beta | Q92731 | TR-FRET ER-beta LBD / SRC1-Cy5 peptide binding; receptor agonist-loaded with 1 µM estradiol | inhibition, % at 25.6 µM | 1.3% of 86,000 active;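 active = compounds whose percent inhibition of the receptor-coactivator binding signal exceeds about 50% in the single-dose screen, limit read from the data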;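 also: 0% = receptor plus peptide wells without compound and 100% = peptide-only wells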
FAK inh: blocks human focal adhesion kinase activity | Q05397 | biochemical FAK kinase activity assay | inhibition, %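 (tested at 7 µM)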 | 0.84% of 97,000 active; in the data active = inhibition above about 19%;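 also: 0% = DMSO and 100% = reference compound high control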
Target sequence (Q05397 whole entry, looked up): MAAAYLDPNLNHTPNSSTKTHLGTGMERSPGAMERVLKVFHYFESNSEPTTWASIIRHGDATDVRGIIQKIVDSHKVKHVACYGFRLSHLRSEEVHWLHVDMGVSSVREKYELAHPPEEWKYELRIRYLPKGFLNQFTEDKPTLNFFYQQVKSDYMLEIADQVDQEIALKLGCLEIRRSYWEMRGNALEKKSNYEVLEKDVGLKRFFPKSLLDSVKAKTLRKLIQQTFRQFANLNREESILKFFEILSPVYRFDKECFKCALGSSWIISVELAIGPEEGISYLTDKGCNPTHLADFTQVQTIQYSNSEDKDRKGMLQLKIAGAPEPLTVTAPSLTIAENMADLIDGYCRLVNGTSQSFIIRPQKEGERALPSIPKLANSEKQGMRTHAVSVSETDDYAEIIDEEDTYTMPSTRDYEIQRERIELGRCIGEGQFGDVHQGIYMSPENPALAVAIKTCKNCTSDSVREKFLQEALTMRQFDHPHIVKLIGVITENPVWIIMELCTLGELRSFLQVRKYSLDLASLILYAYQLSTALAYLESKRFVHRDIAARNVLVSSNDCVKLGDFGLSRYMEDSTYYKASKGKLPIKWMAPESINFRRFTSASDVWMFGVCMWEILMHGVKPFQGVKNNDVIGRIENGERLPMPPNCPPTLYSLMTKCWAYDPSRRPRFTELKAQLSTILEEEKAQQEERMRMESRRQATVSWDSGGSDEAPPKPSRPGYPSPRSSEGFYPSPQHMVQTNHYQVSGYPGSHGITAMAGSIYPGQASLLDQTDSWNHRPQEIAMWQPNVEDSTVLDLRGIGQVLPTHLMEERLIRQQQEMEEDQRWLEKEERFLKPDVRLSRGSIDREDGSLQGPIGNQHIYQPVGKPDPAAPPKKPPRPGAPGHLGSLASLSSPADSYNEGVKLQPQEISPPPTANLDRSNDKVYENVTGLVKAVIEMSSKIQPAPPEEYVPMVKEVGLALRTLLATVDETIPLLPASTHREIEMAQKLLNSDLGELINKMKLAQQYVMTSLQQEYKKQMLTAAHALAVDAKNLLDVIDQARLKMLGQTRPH
ERa coact pot: ER-alpha (human) coactivator binding potentiation | coactivator binding (% of control), % at 25.6 µM | 1.3% of 86,000 active | TR-FRET ERalpha-LBD/SRC-Cy5 coactivator binding, 2 h; 100 = basal binding, no effect; in the data active = activity above about 200%;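 also: binding measured in presence of low estradiol as agonist stimulus; 0% = peptide alone without receptor and 100% = receptor with peptide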
Mac1 fbg inh: blocks human CD11b/CD18 adhesion to fibrinogen. K562 CD11b/CD18 adhesion to fibrinogen, ATPlite luminescence; Mn2+ added to activate the integrin. inhibition, % at 10 µM. P05107+P11215. AID 1497. 0.54% of 93,000 active;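 active = primary inhibition of 50% or more at 10 µM, then 40% or more on retest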
ERa coact inh: blocks coactivator binding to human estrogen receptor alpha | inhibition, % at 25.6 µM | 1.7% of 86,000 active | TR-FRET ER-alpha LBD / SRC-1 peptide, estradiol-bound; in the data active = inhibition above about 50%;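 also: 0% = receptor plus peptide control and 100% = peptide only without receptor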
Numbers without * were called inactive; · = not tested or not shown; [ ] = dose if it differs, or a comment.

SMILES	CD11b adhes enh	ERb SRC1 inh	FAK inh	ERa coact pot	Mac1 fbg inh	ERa coact inh
CCOc1ncccc1C(=O)OCc1cc(=O)n2c(n1)sc1ccccc12	·	56*[fluorescence artefact?]	·	115	·	84*[fluorescence artefact?]
Cc1ccc(OCC(=O)NN2C(=O)c3ccccc3C2=O)c(C)c1	-4	·	-9	·	0	·
CCOC(=O)c1c(NC(=O)CSc2nc(C)cc(C)c2C#N)sc(C(C)=O)c1C	0	49	-7	678*[fluorescence artefact?]	2	61*[fluorescence artefact?]
Cc1ccc(NC2=C(N3CCCCC3)C(=O)c3ccccc3C2=O)cc1	-4	·	15	·	14	·
CCc1c(C#N)c(N)nc(SCC(=O)OCc2ccccc2)c1C#N	-2	28	-2	207*[fluorescence artefact?]	1	26
c1ccc(N2CCN(c3c4c(nc5ncnn35)CCC4)CC2)cc1	-2	-13	1	116	-12	2
COc1cc2c(cc1OC)C(C(=O)NCc1cccnc1)C(c1cccnc1)N(C)C2=O (stereo not given)	·	-17	-4	117	·	-6
Cn1c(N)c(C(=O)COC(=O)c2ccc(Br)o2)c(=O)n(C)c1=O	-2	19	1	84	-14	11
COc1ccc(-c2oc(NC(=O)CSc3ncn[nH]3)c(C#N)c2-c2ccc(OC)cc2)cc1	-4	-5	-6	71	0	9
COC(=O)/C(=C\Nc1ccc(Cl)c2ccccc12)c1ncc(C(F)(F)F)cc1Cl	1	14	-1	107	2	55*
COc1ccc(C(=O)COc2ccccc2N2C(=O)C3C4C=CC(C4)C3C2=O)cc1 (stereo not given)	4	2	1	59	-10	51*[fluorescence artefact?]
COc1cc(/C=C(/C#N)c2nc3ccccc3[nH]2)ccc1OCC(=O)Nc1ccccc1C	204*	·	14	·	-3	·
CCN1CCN(Cc2ccc(NC(=O)Nc3cccs3)cc2)CC1	·	72*[fluorescence artefact?]	0	71	·	40
COc1ccc2c(c1)n([O-])c1c([n+]2=O)CCC1	·	51*	·	65	·	20
COc1cc(/C=c2\sc3nc(-c4ccncc4)nn3c2=O)ccc1OC(C)=O	-4	45	2	59	-1	68*
COc1ccccc1NC(=O)Oc1ccc(NC(=O)c2ccco2)cc1	0	66*[fluorescence artefact?]	-2	81	-16	60*[fluorescence artefact?]
Cc1ccc(OC(=O)COc2ccccc2C)c(-n2nc3ccccc3n2)c1	·	-5	0	92	·	-15
COc1cccc(=O)c2c(C)n(C)c(C)c12	-4	51*[fluorescence artefact?]	1	72	-4	38
Cc1ccc2[nH]c3c(NCCN4CCOCC4)ncnc3c2c1	-2	2	·	99	-2	-2
CCc1c(C)c(C#N)c2nc3ccccc3n2c1Cl	0	·	·	·	0	·
CS(=O)(=O)N(CCc1ccccc1)CC(=O)N1CCN(Cc2ccccc2)CC1	·	5	1	105	·	27
O=C(O)c1cnc(-c2ccccc2)nc1Sc1ccccc1	·	·	-9	·	·	·
O=C1[C@@H]2[C@@H]3C[C@@H]([C@H]4ON=C(c5ccc(Cl)cc5)[C@@H]34)[C@@H]2C(=O)N1C1CCCCC1	-5	·	·	·	49	·
Cc1nc2sc3c(NCc4ccco4)ncnc3c2c2c1COC(C)(C)C2	·	·	14	·	·	·
Cc1ccc(C)c(C(=O)Nc2c(C(N)=O)oc3ccccc23)c1	0	90*[fluorescence artefact?]	-4	111	-4	-1
SMILES	CD11b adhes enh	ERb SRC1 inh	FAK inh	ERa coact pot	Mac1 fbg inh	ERa coact inh
CCOc1nc(-c2ccccc2)ccc1-c1noc(-c2ccncc2)n1	2	30	·	196	-6	33
Cc1cccc(-c2cc(C(=O)NCc3ccccn3)c3ccccc3n2)c1	1	·	·	·	12	·
O=C(CN(Cc1ccc2c(c1)OCO2)C(=O)CNS(=O)(=O)c1ccccc1)NCC1CCCO1 (stereo not given)	-2	4	1	101	-7	2
O=C(c1ccco1)N1CCN(c2c(-c3ccccc3)c3cc(Cl)ccc3[nH]c2=O)CC1	-5	16	2	223*[fluorescence artefact?]	24	25
CCOC(=O)N1CCN(C(=O)C2CCCN(Cc3nc(-c4ccc(Cl)cc4)oc3C)C2)CC1 (stereo not given)	-6	-2	-6	103	70*	5
CNc1ccc(Br)cc(C(=O)/C=C/c2cccc(OC)c2OC)c1=O	·	55*[fluorescence artefact?]	1	73	·	42
FC(F)(F)c1nc(N2CCCC2)ncc1-c1nnnn1-c1ccc(Cl)cc1	-5	·	6	·	55*	·
CC1=CC(=C2C(=O)c3ccccc3C2=O)C=C(C)O1	-2	3	6	884*[fluorescence artefact?]	13	8
O=c1c2c(-c3ccco3)csc2nc(SCc2cn3cccnc3n2)n1-c1ccccc1	1	28	8	81	11	67*[fluorescence artefact?]
O=C(NCCCCCCNC(=O)c1ccc(Br)s1)c1ccc(Br)s1	·	58*[fluorescence artefact?]	-37	417*	·	82*[fluorescence artefact?]
O=C(NCCCN1CCOCC1)c1cc2c(=O)[nH]c3ccccc3c2s1	·	-8	·	224*	·	-5
CCOc1ccc(Nc2cc(=O)oc3ccccc23)cc1	·	11	2	256*	·	-5
COc1ccc(NC(=S)NN2CCN(C)CC2)cc1	·	·	4	·	·	·
COc1ccccc1-c1nn2c(-c3ccc(C(C)(C)C)cc3)nnc2s1	-3	42	·	241*	62	44
COc1cc(CCC(=O)OCC(=O)Nc2ncc(Cl)cc2Cl)cc(OC)c1OC	·	59*	1	22	·	56*[fluorescence artefact?]
N#Cc1cc2c(nc1SCC(=O)NCc1ccc3c(c1)OCO3)CCCCC2	1	7	3	123	-6	14
COc1ccc(-c2ccc(=O)n(CC(=O)NCc3ccco3)n2)cc1	-8	9	8	106	-7	10
Cc1cc(C)n(C(=O)CSc2nc3ccccc3o2)n1	1	24	·	105	79	18
O=C(Nc1nccs1)c1ccc2nccnc2c1	0	60*	6	43	-11	40
Cn1c(N)c(C(=O)CSc2nc3ccccc3n2-c2ccccc2)c(=O)n(C)c1=O	2	38	·	231*[fluorescence artefact?]	3	48
O=C(NCCc1ccccc1)C1CCN(S(=O)(=O)c2cccnc2)CC1	4	-3	-7	114	-9	58*[fluorescence artefact?]
COc1cccc(NC2SC(=O)N(c3ccccc3)C2=O)c1 (stereo not given)	2	-2	·	204*	-3	-16
O=C(CSc1nc2ccccc2o1)Nc1nc2c(s1)CCCC2	·	1	·	114	·	8
O=C(c1ccco1)N1CCN(C(=O)c2cc(-c3ccccn3)nc3ccccc23)CC1	0	1	-3	99	-1	5
CCCOc1ccc(Cc2nn3c(=O)/c(=C/c4ccco4)sc3nc2=O)cc1	5	16	-3	92	-3	38
COc1ccc(CNC(=O)C(C)N(Cc2ccco2)C(=O)c2snc(C(N)=O)c2N)cc1 (stereo not given)	1	7	11	112	48	6
COC(=O)Cc1ccc(NC(=O)c2ccc(C)c(C)c2)cc1	-7	0	2	113	11	5
